# Results from PubChem BioAssay AID743261 (The Scripps Research Institute Molecular Screening Center, 2014).
# Among all 3,300 compounds or so, about 35 (1%) were called active. Cut-off read from the data, not from the text of the source: active = inhibition above about 11%; inactive = the rest. Only a sample is shown.
# Target: 1-phosphatidylinositol 4,5-bisphosphate phosphodiesterase beta-3 (Homo sapiens) (UniProt Q01970)
# Assay: retest of human PLCB3 enzyme blockers – biochemical, fluorescence, purified enzyme, confirmation (AID 743261)
# Conditions: purified PLC-beta3, fluorogenic substrate fluorescence; at 12.3 µM; active compounds read high
# 1-phosphatidylinositol 4,5-bisphosphate phosphodiesterase beta-3 (Homo sapiens), sequence (Q01970 whole entry, looked up): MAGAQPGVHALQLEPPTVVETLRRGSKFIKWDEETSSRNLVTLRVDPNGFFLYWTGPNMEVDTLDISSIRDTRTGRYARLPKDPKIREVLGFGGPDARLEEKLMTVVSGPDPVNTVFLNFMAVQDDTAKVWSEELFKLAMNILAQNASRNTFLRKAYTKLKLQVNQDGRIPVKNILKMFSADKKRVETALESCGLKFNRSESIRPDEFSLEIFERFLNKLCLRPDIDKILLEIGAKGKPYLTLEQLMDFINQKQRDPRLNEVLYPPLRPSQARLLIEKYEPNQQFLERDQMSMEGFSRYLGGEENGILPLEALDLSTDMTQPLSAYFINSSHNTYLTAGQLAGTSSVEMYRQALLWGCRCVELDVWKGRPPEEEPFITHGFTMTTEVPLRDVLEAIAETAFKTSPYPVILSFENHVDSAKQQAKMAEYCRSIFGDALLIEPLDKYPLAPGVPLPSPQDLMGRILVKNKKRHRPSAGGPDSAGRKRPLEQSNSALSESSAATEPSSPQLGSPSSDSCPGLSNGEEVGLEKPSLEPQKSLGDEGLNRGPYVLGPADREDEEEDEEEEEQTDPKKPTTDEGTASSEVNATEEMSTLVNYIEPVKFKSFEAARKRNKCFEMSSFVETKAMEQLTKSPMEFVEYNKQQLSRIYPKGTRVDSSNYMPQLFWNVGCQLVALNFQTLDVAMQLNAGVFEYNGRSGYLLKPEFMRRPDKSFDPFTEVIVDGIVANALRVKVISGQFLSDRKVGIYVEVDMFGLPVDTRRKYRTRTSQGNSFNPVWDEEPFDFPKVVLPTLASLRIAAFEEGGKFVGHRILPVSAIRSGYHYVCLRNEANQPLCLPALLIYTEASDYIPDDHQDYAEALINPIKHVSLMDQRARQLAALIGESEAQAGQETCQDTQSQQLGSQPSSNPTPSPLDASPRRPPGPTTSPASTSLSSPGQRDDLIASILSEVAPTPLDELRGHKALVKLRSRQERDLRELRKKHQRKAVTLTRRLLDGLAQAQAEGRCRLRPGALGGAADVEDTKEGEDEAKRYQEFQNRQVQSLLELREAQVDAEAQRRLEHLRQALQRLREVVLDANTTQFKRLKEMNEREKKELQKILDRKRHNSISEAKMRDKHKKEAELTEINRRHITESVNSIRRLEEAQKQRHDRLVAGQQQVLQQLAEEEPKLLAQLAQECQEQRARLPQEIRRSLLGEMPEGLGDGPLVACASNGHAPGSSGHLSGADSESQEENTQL
row,Compound,inhibition
1,COCCCN(C(=S)Nc1c(C)cc(C)cc1C)C(C)c1ccncc1 (stereo unspecified),3.06% (inactive)
2,CC(C)n1c(CN2CCN(Cc3ccccc3)CC2)nc2ccccc21,-2% (inactive)
3,Cc1cc(NC(=O)COn2nnc3ccccc32)no1,-9.92% (inactive)
4,Cc1ccc(Cn2ccc(NC(=O)C3C4CCC(C4)C3C(=O)O)n2)cc1 (stereo unspecified),-9.86% (inactive)
5,CS(=O)(=O)N(Cc1ccc(Cl)cc1)c1ccc(C(=O)NCCSCc2ccco2)cc1,1.86% (inactive)
6,CCOc1ccc(OCC)c(NC(=O)CSc2nnc(Cn3cnc4ccccc43)n2C)c1,2.61% (inactive)
7,C=CCSC(CC)(CC)C(N)=O,3.18% (inactive)
8,Cc1ccc(C)c(N2CCN(S(=O)(=O)c3c(C)[nH]c(C)c3C(=O)N3CCCC3)CC2)c1,-5.1% (inactive)
9,O=C1CS(=O)CN1c1ccc(Oc2ccccc2)cc1 (stereo unspecified),0.56% (inactive)
10,CN(C)/C=C(/C(=O)c1ccc(Cl)cc1)S(=O)(=O)c1ccccc1,-1.45% (inactive)
11,COc1ccccc1C(=O)N1C(CC(=O)Nc2ccccc2C)C(=O)NC2CCCCC21 (stereo unspecified),-8.41% (inactive)
12,CC(C)Cn1cnc2c1c(=O)n(CC(O)c1ccccc1)c(=O)n2CC(C)C (stereo unspecified),-3.57% (inactive)
13,CC(C)(C)c1ccc(C(=O)Nc2cc(Cl)c(Br)cc2C(=O)O)cc1,-8.39% (inactive)
14,CNC(=O)n1ccc(C(=O)N2CCCCC2)n1,-1.25% (inactive)
15,O=c1ccc2c(-c3ccccc3S(=O)(=O)O)c3ccc(O)c(O)c3oc-2c1O,21% (active)
16,CCOc1ccccc1NC(=O)c1cccnc1,-4.38% (inactive)
17,CCc1ccc(-c2nc(SCC(=O)NC3CCCC3)n[nH]2)cc1,-2.19% (inactive)
18,N#Cc1c(NC(=O)C2CCCO2)sc2c1CCCCC2 (stereo unspecified),-7.76% (inactive)
19,O=[N+]([O-])c1cc(C(F)(F)F)ccc1NN=C1CCCC1,2.81% (inactive)
20,CCOc1ccc(NC(=O)[C@H](C)NC(=O)C2CC(=O)N(c3ccc(OC)cc3)C2)cc1 (stereo partly specified),-3.05% (inactive)
21,O=C(NCc1cccnc1)c1cc(C2CCCCN2C(=O)CCc2ccccc2)on1 (stereo unspecified),1.6% (inactive)
22,COc1ccc(-c2ccc(CN3C(CC(C)C)C(=O)N(Cc4cn(CC5CCCCC5)nn4)CCS3(=O)=O)cc2)cc1 (stereo unspecified),-1.28% (inactive)
23,C/C(CC(C)C)=N\Oc1nc(C)cc(C)n1,-3.23% (inactive)
24,COc1ccc(/C=C2\N=C3CCCN3C2=O)cc1,-5.85% (inactive)
25,CCCCNc1ccc(C(=O)Nc2cccc(C)n2)cc1[N+](=O)[O-],-2.68% (inactive)
26,O=C(NCc1ccc(F)cc1F)[C@@H]1CCCN1C(=O)[C@@H]1CCCN1C(=O)c1cccc(Cl)c1,-0.65% (inactive)
